Assay results as given in PubChem BioAssay (Tox21).
Results filed as inconclusive are left out. A call without a number means that no potency is given here. The source made the active and inactive calls. The call rests on the fitted dose curve.

How the values were obtained:
[1] = target: Acetylcholinesterase (Homo sapiens) (UniProt P22303); assay: Acetylcholinesterase (AChE) small molecule antagonists: colormetric cell-based qHTS assay (AID 1347395); further: nearly all actives have a fitted effect of over 30% in size; further: potency means the concentration at half of the fitted maximal effect
Summary of the method: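 Endogenous AChE of human neuroblastoma SH-SY5Y cells was measured with an Ellman-type DTNB/acetylthiocholine mix. Compound pretreatment lasted 30 min at 37 C; substrate reaction ran 90 min at 37 C.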

[2] = target: Acetylcholinesterase (Homo sapiens) (UniProt P22303); assay: Acetylcholinesterase (AChE) small molecule antagonists: enzyme-based qHTS assay (AID 1347397); conditions: Potency: AChE enzyme activity inhibition; outcome: AChE enzyme activity inhibition; further: nearly all actives have a fitted effect of over 55% in size; further: potency means the concentration at half of the fitted maximal effect
Summary of the method: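 Recombinant human AChE, dispensed at 50 mU/mL, was preincubated with Tox21 10K compounds or DMSO vehicle for 30 min at room temperature. DTNB plus acetylthiocholine was then added, and thiocholine was measured colorimetrically after a further 10 min.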

[3] = target: Acetylcholinesterase (Homo sapiens) (UniProt P22303); assay: Acetylcholinesterase (AChE) small molecule antagonists: enzyme-based qHTS assay with human liver microsomes (AID 1347399); conditions: Potency: qHTS inhibition; outcome: qHTS inhibition; further: nearly all actives have a fitted effect of over 60% in size
Summary of the method: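 Recombinant human AChE (50 mU/mL in the enzyme mix) and human liver microsomes (0.25 mg/mL final) were preincubated with compound and NADPH (0.25 mg/mL final) for 30 min at 37 C. Acetylthiocholine/DTNB was then added; thiocholine was read colorimetrically after 10 min at room temperature.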

Sequence of Acetylcholinesterase (Homo sapiens) (P22303 whole entry, looked up): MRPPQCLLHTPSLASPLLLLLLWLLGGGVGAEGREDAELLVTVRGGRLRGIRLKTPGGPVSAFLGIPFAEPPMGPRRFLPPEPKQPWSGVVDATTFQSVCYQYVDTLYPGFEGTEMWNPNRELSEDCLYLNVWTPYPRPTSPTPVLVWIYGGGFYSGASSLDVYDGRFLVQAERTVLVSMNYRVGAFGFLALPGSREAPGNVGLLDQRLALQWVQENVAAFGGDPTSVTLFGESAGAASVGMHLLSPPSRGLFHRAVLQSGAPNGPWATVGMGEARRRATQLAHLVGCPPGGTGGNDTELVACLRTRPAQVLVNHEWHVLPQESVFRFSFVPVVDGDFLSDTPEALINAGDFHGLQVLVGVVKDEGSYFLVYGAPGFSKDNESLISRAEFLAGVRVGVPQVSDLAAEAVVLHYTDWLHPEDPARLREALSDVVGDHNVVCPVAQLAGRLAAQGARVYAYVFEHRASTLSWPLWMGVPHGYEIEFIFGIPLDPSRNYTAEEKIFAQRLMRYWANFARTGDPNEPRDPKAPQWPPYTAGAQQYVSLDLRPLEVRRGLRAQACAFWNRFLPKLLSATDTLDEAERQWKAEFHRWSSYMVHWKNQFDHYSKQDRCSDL

C1=CCC2CC=CC2C1 (stereo not drawn)
Potency [1]: inactive
Potency [2]: inactive
Potency [3]: inactive

COc1ccc2cc(C=O)ccc2c1
Potency [1]: inactive
Potency [2]: inactive
Potency [3]: inactive

Nc1cc(C(F)(F)F)ccc1S
Potency [1]: inactive
Potency [2]: inactive
Potency [3]: inactive

O=C1[C@H]2CCCC[C@H]2C(=O)N1CCCCN1CCN(c2nsc3ccccc23)CC1
Potency [1]: inactive
Potency [2]: inactive
Potency [3]: inactive

CN1C(=O)c2ccc([N+](=O)[O-])cc2C1=O
Potency [1]: inactive
Potency [2]: inactive
Potency [3]: inactive

CC(=O)Nc1cc(S(=O)(=O)O)cc2cc(S(=O)(=O)O)c(N=Nc3ccccc3)c(O)c12
Potency [1]: inactive
Potency [2]: inactive
Potency [3]: inactive

OC1(c2ccccc2)CCNCC1
Potency [1]: inactive
Potency [2]: inactive
Potency [3]: inactive

CCCC(=O)O[C@]1(C(=O)COC(=O)CC)CC[C@H]2[C@@H]3CCC4=CC(=O)CC[C@]4(C)[C@H]3[C@@H](O)C[C@@]21C
activity, negative = inhibition [1]: 0.0881% [at 23.6 µM] (inactive)
activity change, negative = inhibition [2]: 0.139% [at 23.6 µM] (inactive)
activity change, negative = inhibition [3]: -1.51% [at 23.6 µM] (inactive)

O=C1NC(=O)c2cccc3cccc1c23
Potency [1]: 39.9 µM (active)
Potency [2]: inactive
Potency [3]: inactive

O=C(O)C(O)[C@H](O)[C@@H](O)[C@H](O)[C@H](O)CO (stereo partly drawn)
Potency [1]: inactive
Potency [2]: inactive
Potency [3]: inactive

c1ccc(C(O[C@@H]2CCCN(CCc3ccc4c(c3)OCO4)C2)c2ccccc2)cc1
Potency [1]: inactive
Potency [2]: inactive
Potency [3]: inactive

COC(OC)(C(=O)c1ccccc1)c1ccccc1
Potency [1]: inactive
Potency [2]: inactive
Potency [3]: inactive

Cc1ccc(C(=O)C(=O)O)cc1C
Potency [1]: inactive
Potency [2]: inactive
Potency [3]: inactive

CC(=O)[C@H]1CC[C@H]2[C@@H]3C=CC4=CC(=O)CC[C@@]4(C)[C@@H]3CC[C@]12C
Potency [1]: inactive
Potency [2]: inactive
Potency [3]: inactive

Cc1ccc(-c2ncc(Cl)cc2-c2ccc(S(C)(=O)=O)cc2)cn1
Potency [1]: 27.5 µM (active)
Potency [2]: inactive
Potency [3]: inactive

Nc1ccc([N+](=O)[O-])cc1O
Potency [1]: inactive
Potency [2]: inactive
Potency [3]: inactive

CN(CCOc1ccc(NS(C)(=O)=O)cc1)CCc1ccc(NS(C)(=O)=O)cc1
Potency [1]: 17.4 µM (active)
Potency [2]: inactive
Potency [3]: inactive

CC(C)NCC(O)c1ccc2ccccc2c1 (stereo not drawn)
Potency [1]: inactive
Potency [2]: inactive
Potency [3]: inactive

CN(C)CC/C=C1\c2ccccc2Sc2ccc(Cl)cc21
Potency [1]: inactive
Potency [2]: inactive
Potency [3]: inactive

NC/C=C/C(=O)O
Potency [1]: inactive
Potency [2]: inactive
Potency [3]: inactive

CC(C)COCC(CN(Cc1ccccc1)c1ccccc1)N1CCCC1 (stereo not drawn)
Potency [1]: inactive
Potency [2]: inactive
Potency [3]: inactive

Cc1ccccc1C(=O)O
Potency [1]: inactive
Potency [2]: inactive
Potency [3]: inactive

CC1(C)S[C@@H]2[C@H](NC(=O)C(c3ccccc3)S(=O)(=O)O)C(=O)N2[C@H]1C(=O)O (stereo partly drawn)
Potency [1]: inactive
Potency [2]: inactive
Potency [3]: inactive

CCCCCC=CCC=CCCCCCCCC(=O)OCC
Potency [1]: inactive
Potency [2]: inactive
Potency [3]: inactive

CNCc1ccc(NC(=O)c2c[nH]c3c2C(=O)CCC3)cc1
Potency [1]: 35.6 µM (active)
Potency [2]: inactive
Potency [3]: inactive

CS(C)=O
Potency [1]: inactive
Potency [2]: inactive
Potency [3]: inactive

O=C(CN1CCN(Cc2ccc3c(c2)OCO3)CC1)N1c2ccccc2Sc2ccccc21
Potency [1]: inactive
Potency [2]: inactive
Potency [3]: inactive

C=C(C)C(=O)OCCCC
Potency [1]: inactive
Potency [2]: inactive
Potency [3]: inactive

CS(=O)(=O)c1ccc(-c2cn3ccccc3n2)cc1
Potency [1]: inactive
Potency [2]: inactive
Potency [3]: inactive

CCCOc1sc(C(=O)N2CCC(c3cc(CN)ccc3F)CC2)c(C)c1Br
Potency [1]: inactive
Potency [2]: 73 µM (active)
Potency [3]: inactive

O=S(=O)(O)c1ccc(N=Nc2c(O)ccc3ccccc23)cc1
Potency [1]: inactive
Potency [2]: inactive
Potency [3]: inactive

CC[C@H](C)[C@H](N)C(=O)O
Potency [1]: inactive
Potency [2]: inactive
Potency [3]: inactive

CC(C)(C)NSc1nc2ccccc2s1
Potency [1]: inactive
Potency [2]: inactive
Potency [3]: inactive

CCOC(=O)Nc1ccc(NCc2ccc(F)cc2)nc1N
Potency [1]: inactive
Potency [2]: inactive
Potency [3]: inactive

CC(O)CCCCn1c(=O)c2c(ncn2C)n(C)c1=O (stereo not drawn)
Potency [1]: inactive
Potency [2]: inactive
Potency [3]: inactive

CCN(CC)CCNC(=O)COc1ccc(OC)cc1
Potency [1]: inactive
Potency [2]: inactive
Potency [3]: inactive

CN(C)CCCSc1ccccc1NC(=O)/C=C/c1ccccc1
Potency [1]: inactive
Potency [2]: inactive
Potency [3]: inactive

O=C(O)c1cc(O)c2ccccc2c1O
Potency [1]: inactive
Potency [2]: inactive
Potency [3]: inactive

Cc1ccc2c(c1)CCCN2
Potency [1]: inactive
Potency [2]: inactive
Potency [3]: inactive

COc1ccc2nc(NC(=O)Nc3ccccc3)sc2c1
Potency [1]: inactive
Potency [2]: inactive
Potency [3]: inactive

CCOC(=O)C(Br)c1ccccc1 (stereo not drawn)
Potency [1]: 71 µM (active)
Potency [2]: inactive
Potency [3]: inactive
